Laboratory results reported in publication PMC11006913.

Experiments:
Test in all cases: PBM; 200 nM protein, PBS
Details in all cases: dsDNA, one strand shown
HESX1 [1] = target: HESX1 (Homo sapiens, UniProt Q9UBX0 95-180, R165K)
SHOX [2] = target: SHOX (Homo sapiens, UniProt O15266 103-189)
ALX4 = ALX4 (Homo sapiens, UniProt Q9H161 200-286, Q225E)
HESX1 [3] = target: HESX1 (Homo sapiens, UniProt Q9UBX0 95-180)
MSX2 = MSX2 (Homo sapiens, UniProt P35548 130-214, R199I)
ALX1 [4] = target: ALX1 (Homo sapiens, UniProt Q15699 118-204, L144V)
ALX3 [5] = target: ALX3 (Homo sapiens, UniProt O95076 139-225, N203Q)
SHOX [6] = target: SHOX (Homo sapiens, UniProt O15266 103-189, R173C)
ALX1 [7] = target: ALX1 (Homo sapiens, UniProt Q15699 118-204, L144R)
ALX3 [8] = target: ALX3 (Homo sapiens, UniProt O95076 139-225)
PROP1 [9] = target: PROP1 (Homo sapiens, UniProt O75360 56-141)
HESX1 [10] = target: HESX1 (Homo sapiens, UniProt Q9UBX0 95-180, R109Q)
PROP1 [11] = target: PROP1 (Homo sapiens, UniProt O75360 56-141, R99H)
ALX3 [12] = target: ALX3 (Homo sapiens, UniProt O95076 139-225, L168Q)
HESX1 [13] = target: HESX1 (Homo sapiens, UniProt Q9UBX0 95-180, P111T)
ALX3 [14] = target: ALX3 (Homo sapiens, UniProt O95076 139-225, L168V)
PROP1 [15] = target: PROP1 (Homo sapiens, UniProt O75360 56-141, F88S)
HESX1 [16] = target: HESX1 (Homo sapiens, UniProt Q9UBX0 95-180, F115L)
ALX1 [17] = target: ALX1 (Homo sapiens, UniProt Q15699 118-204)
ALX3 [18] = target: ALX3 (Homo sapiens, UniProt O95076 139-225, N203S)
Chain of ALX3 (Homo sapiens, UniProt O95076 139-225, N203S) (O95076 139-225 N203S): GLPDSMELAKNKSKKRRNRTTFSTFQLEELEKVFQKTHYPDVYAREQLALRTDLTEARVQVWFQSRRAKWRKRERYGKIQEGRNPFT

Chain of ALX1 (Homo sapiens, UniProt Q15699 118-204, L144R) (Q15699 118-204 L144R): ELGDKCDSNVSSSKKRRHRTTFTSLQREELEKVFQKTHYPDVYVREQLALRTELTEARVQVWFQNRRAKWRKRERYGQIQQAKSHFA
Chain of HESX1 (Homo sapiens, UniProt Q9UBX0 95-180, P111T) (Q9UBX0 95-180 P111T): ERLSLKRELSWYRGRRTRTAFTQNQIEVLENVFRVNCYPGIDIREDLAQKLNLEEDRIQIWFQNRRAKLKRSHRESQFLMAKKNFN
Chain of PROP1 (Homo sapiens, UniProt O75360 56-141, R99H) (O75360 56-141 R99H): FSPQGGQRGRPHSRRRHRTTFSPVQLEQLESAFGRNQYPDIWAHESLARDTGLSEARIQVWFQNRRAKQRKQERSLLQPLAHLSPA
Chain of HESX1 (Homo sapiens, UniProt Q9UBX0 95-180, R109Q) (Q9UBX0 95-180 R109Q): as the sequence (Q9UBX0 95-180 P111T) above, with R15Q, T17P counted along it
Chain of MSX2 (P35548 130-214 R199I): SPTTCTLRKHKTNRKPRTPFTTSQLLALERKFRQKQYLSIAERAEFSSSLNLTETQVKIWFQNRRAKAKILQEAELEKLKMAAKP
Chain of ALX1 (Homo sapiens, UniProt Q15699 118-204) (Q15699 118-204): as the sequence (Q15699 118-204 L144R) above, with R27L counted along it
Chain of SHOX (Homo sapiens, UniProt O15266 103-189) (O15266 103-189): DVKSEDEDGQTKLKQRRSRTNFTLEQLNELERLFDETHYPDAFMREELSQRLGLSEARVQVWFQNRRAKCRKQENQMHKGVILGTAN
Chain of ALX3 (Homo sapiens, UniProt O95076 139-225, N203Q) (O95076 139-225 N203Q): as the sequence (O95076 139-225 N203S) above, with S65Q counted along it
Chain of SHOX (Homo sapiens, UniProt O15266 103-189, R173C) (O15266 103-189 R173C): as the sequence (O15266 103-189) above, with R71C counted along it
Chain of HESX1 (Homo sapiens, UniProt Q9UBX0 95-180, R165K) (Q9UBX0 95-180 R165K): as the sequence (Q9UBX0 95-180 P111T) above, with T17P, R71K counted along it
Chain of ALX3 (Homo sapiens, UniProt O95076 139-225, L168V) (O95076 139-225 L168V): as the sequence (O95076 139-225 N203S) above, with L30V, S65N counted along it
Chain of PROP1 (Homo sapiens, UniProt O75360 56-141) (O75360 56-141): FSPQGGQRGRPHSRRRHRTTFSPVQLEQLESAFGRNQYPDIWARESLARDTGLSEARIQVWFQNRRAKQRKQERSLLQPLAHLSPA
Chain of HESX1 (Homo sapiens, UniProt Q9UBX0 95-180) (Q9UBX0 95-180): as the sequence (Q9UBX0 95-180 P111T) above, with T17P counted along it
Chain of ALX4 (Q9H161 200-286 Q225E): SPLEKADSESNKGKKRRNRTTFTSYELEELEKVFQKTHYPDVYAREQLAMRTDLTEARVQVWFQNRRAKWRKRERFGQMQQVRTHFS
Chain of ALX3 (Homo sapiens, UniProt O95076 139-225, L168Q) (O95076 139-225 L168Q): as the sequence (O95076 139-225 N203S) above, with L30Q, S65N counted along it
Chain of HESX1 (Homo sapiens, UniProt Q9UBX0 95-180, F115L) (Q9UBX0 95-180 F115L): as the sequence (Q9UBX0 95-180 P111T) above, with T17P, F21L counted along it
Chain of PROP1 (Homo sapiens, UniProt O75360 56-141, F88S) (O75360 56-141 F88S): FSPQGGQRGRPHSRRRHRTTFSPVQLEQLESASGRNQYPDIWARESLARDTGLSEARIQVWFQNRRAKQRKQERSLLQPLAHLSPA
Chain of ALX3 (Homo sapiens, UniProt O95076 139-225) (O95076 139-225): as the sequence (O95076 139-225 N203S) above, with S65N counted along it
Chain of ALX1 (Homo sapiens, UniProt Q15699 118-204, L144V) (Q15699 118-204 L144V): as the sequence (Q15699 118-204 L144R) above, with R27V counted along it

GGTAATTA
binding signal (HESX1 [1]): 13.1 upbm affinity estimate (log intensity, higher = more binding, comparable within an allelic series)
binding signal (SHOX [2]): 12.7 upbm affinity estimate (log intensity, higher = more binding, comparable within an allelic series)
binding signal (ALX4): 13.9 upbm affinity estimate (log intensity, higher = more binding, comparable within an allelic series)
binding signal (HESX1 [3]): 13.2 upbm affinity estimate (log intensity, higher = more binding, comparable within an allelic series)
binding signal (MSX2): 13.3 upbm affinity estimate (log intensity, higher = more binding, comparable within an allelic series)
binding signal (ALX1 [4]): 12.1 upbm affinity estimate (log intensity, higher = more binding, comparable within an allelic series)
binding signal (ALX3 [5]): 8.47 upbm affinity estimate (log intensity, higher = more binding, comparable within an allelic series)
binding signal (SHOX [6]): 10 upbm affinity estimate (log intensity, higher = more binding, comparable within an allelic series)
binding signal (ALX1 [7]): 11.8 upbm affinity estimate (log intensity, higher = more binding, comparable within an allelic series)
binding signal (ALX3 [8]): 12.8 upbm affinity estimate (log intensity, higher = more binding, comparable within an allelic series)
binding signal (PROP1 [9]): 11.9 upbm affinity estimate (log intensity, higher = more binding, comparable within an allelic series)
binding signal (HESX1 [10]): 9.54 upbm affinity estimate (log intensity, higher = more binding, comparable within an allelic series)
binding signal (PROP1 [11]): 11.8 upbm affinity estimate (log intensity, higher = more binding, comparable within an allelic series)
binding signal (ALX3 [12]): 11 upbm affinity estimate (log intensity, higher = more binding, comparable within an allelic series)
binding signal (HESX1 [13]): 11.7 upbm affinity estimate (log intensity, higher = more binding, comparable within an allelic series)
binding signal (ALX3 [14]): 10.7 upbm affinity estimate (log intensity, higher = more binding, comparable within an allelic series)
binding signal (PROP1 [15]): 7.94 upbm affinity estimate (log intensity, higher = more binding, comparable within an allelic series)
binding signal (HESX1 [16]): 8.04 upbm affinity estimate (log intensity, higher = more binding, comparable within an allelic series)
binding signal (ALX1 [17]): 12.8 upbm affinity estimate (log intensity, higher = more binding, comparable within an allelic series)
binding signal (ALX3 [18]): 8.62 upbm affinity estimate (log intensity, higher = more binding, comparable within an allelic series)

GTAATTAC
binding signal (HESX1 [1]): 12.5 upbm affinity estimate (log intensity, higher = more binding, comparable within an allelic series)
binding signal (SHOX [2]): 12.4 upbm affinity estimate (log intensity, higher = more binding, comparable within an allelic series)
binding signal (ALX4): 13.5 upbm affinity estimate (log intensity, higher = more binding, comparable within an allelic series)
binding signal (HESX1 [3]): 12.6 upbm affinity estimate (log intensity, higher = more binding, comparable within an allelic series)
binding signal (MSX2): 13.2 upbm affinity estimate (log intensity, higher = more binding, comparable within an allelic series)
binding signal (ALX1 [4]): 12.1 upbm affinity estimate (log intensity, higher = more binding, comparable within an allelic series)
binding signal (ALX3 [5]): 8.56 upbm affinity estimate (log intensity, higher = more binding, comparable within an allelic series)
binding signal (SHOX [6]): 9.86 upbm affinity estimate (log intensity, higher = more binding, comparable within an allelic series)
binding signal (ALX1 [7]): 11.7 upbm affinity estimate (log intensity, higher = more binding, comparable within an allelic series)
binding signal (ALX3 [8]): 12.7 upbm affinity estimate (log intensity, higher = more binding, comparable within an allelic series)
binding signal (PROP1 [9]): 11.8 upbm affinity estimate (log intensity, higher = more binding, comparable within an allelic series)
binding signal (HESX1 [10]): 9.11 upbm affinity estimate (log intensity, higher = more binding, comparable within an allelic series)
binding signal (PROP1 [11]): 11.6 upbm affinity estimate (log intensity, higher = more binding, comparable within an allelic series)
binding signal (ALX3 [12]): 10.7 upbm affinity estimate (log intensity, higher = more binding, comparable within an allelic series)
binding signal (HESX1 [13]): 11 upbm affinity estimate (log intensity, higher = more binding, comparable within an allelic series)
binding signal (ALX3 [14]): 10.2 upbm affinity estimate (log intensity, higher = more binding, comparable within an allelic series)
binding signal (PROP1 [15]): 8.06 upbm affinity estimate (log intensity, higher = more binding, comparable within an allelic series)
binding signal (HESX1 [16]): 7.87 upbm affinity estimate (log intensity, higher = more binding, comparable within an allelic series)
binding signal (ALX1 [17]): 12.5 upbm affinity estimate (log intensity, higher = more binding, comparable within an allelic series)
binding signal (ALX3 [18]): 8.69 upbm affinity estimate (log intensity, higher = more binding, comparable within an allelic series)

CGTAATTA
binding signal (HESX1 [1]): 12.6 upbm affinity estimate (log intensity, higher = more binding, comparable within an allelic series)
binding signal (SHOX [2]): 12.4 upbm affinity estimate (log intensity, higher = more binding, comparable within an allelic series)
binding signal (ALX4): 13.5 upbm affinity estimate (log intensity, higher = more binding, comparable within an allelic series)
binding signal (HESX1 [3]): 12.6 upbm affinity estimate (log intensity, higher = more binding, comparable within an allelic series)
binding signal (MSX2): 12.9 upbm affinity estimate (log intensity, higher = more binding, comparable within an allelic series)
binding signal (ALX1 [4]): 12 upbm affinity estimate (log intensity, higher = more binding, comparable within an allelic series)
binding signal (ALX3 [5]): 8.47 upbm affinity estimate (log intensity, higher = more binding, comparable within an allelic series)
binding signal (SHOX [6]): 9.89 upbm affinity estimate (log intensity, higher = more binding, comparable within an allelic series)
binding signal (ALX1 [7]): 11.7 upbm affinity estimate (log intensity, higher = more binding, comparable within an allelic series)
binding signal (ALX3 [8]): 12.7 upbm affinity estimate (log intensity, higher = more binding, comparable within an allelic series)
binding signal (PROP1 [9]): 11.6 upbm affinity estimate (log intensity, higher = more binding, comparable within an allelic series)
binding signal (HESX1 [10]): 9.06 upbm affinity estimate (log intensity, higher = more binding, comparable within an allelic series)
binding signal (PROP1 [11]): 11.5 upbm affinity estimate (log intensity, higher = more binding, comparable within an allelic series)
binding signal (ALX3 [12]): 10.7 upbm affinity estimate (log intensity, higher = more binding, comparable within an allelic series)
binding signal (HESX1 [13]): 11.1 upbm affinity estimate (log intensity, higher = more binding, comparable within an allelic series)
binding signal (ALX3 [14]): 10.2 upbm affinity estimate (log intensity, higher = more binding, comparable within an allelic series)
binding signal (PROP1 [15]): 7.88 upbm affinity estimate (log intensity, higher = more binding, comparable within an allelic series)
binding signal (HESX1 [16]): 7.77 upbm affinity estimate (log intensity, higher = more binding, comparable within an allelic series)
binding signal (ALX1 [17]): 12.7 upbm affinity estimate (log intensity, higher = more binding, comparable within an allelic series)
binding signal (ALX3 [18]): 8.56 upbm affinity estimate (log intensity, higher = more binding, comparable within an allelic series)

GTTAATTA
binding signal (HESX1 [1]): 13.7 upbm affinity estimate (log intensity, higher = more binding, comparable within an allelic series)
binding signal (SHOX [2]): 13.1 upbm affinity estimate (log intensity, higher = more binding, comparable within an allelic series)
binding signal (ALX4): 14.5 upbm affinity estimate (log intensity, higher = more binding, comparable within an allelic series)
binding signal (HESX1 [3]): 13.6 upbm affinity estimate (log intensity, higher = more binding, comparable within an allelic series)
binding signal (MSX2): 13.1 upbm affinity estimate (log intensity, higher = more binding, comparable within an allelic series)
binding signal (ALX1 [4]): 12.3 upbm affinity estimate (log intensity, higher = more binding, comparable within an allelic series)
binding signal (ALX3 [5]): 8.67 upbm affinity estimate (log intensity, higher = more binding, comparable within an allelic series)
binding signal (SHOX [6]): 10.7 upbm affinity estimate (log intensity, higher = more binding, comparable within an allelic series)
binding signal (ALX1 [7]): 12 upbm affinity estimate (log intensity, higher = more binding, comparable within an allelic series)
binding signal (ALX3 [8]): 13 upbm affinity estimate (log intensity, higher = more binding, comparable within an allelic series)
binding signal (PROP1 [9]): 12.1 upbm affinity estimate (log intensity, higher = more binding, comparable within an allelic series)
binding signal (HESX1 [10]): 10.5 upbm affinity estimate (log intensity, higher = more binding, comparable within an allelic series)
binding signal (PROP1 [11]): 12.1 upbm affinity estimate (log intensity, higher = more binding, comparable within an allelic series)
binding signal (ALX3 [12]): 11.5 upbm affinity estimate (log intensity, higher = more binding, comparable within an allelic series)
binding signal (HESX1 [13]): 12.3 upbm affinity estimate (log intensity, higher = more binding, comparable within an allelic series)
binding signal (ALX3 [14]): 11.2 upbm affinity estimate (log intensity, higher = more binding, comparable within an allelic series)
binding signal (PROP1 [15]): 8.2 upbm affinity estimate (log intensity, higher = more binding, comparable within an allelic series)
binding signal (HESX1 [16]): 8.41 upbm affinity estimate (log intensity, higher = more binding, comparable within an allelic series)
binding signal (ALX1 [17]): 13 upbm affinity estimate (log intensity, higher = more binding, comparable within an allelic series)
binding signal (ALX3 [18]): 8.84 upbm affinity estimate (log intensity, higher = more binding, comparable within an allelic series)
